{"source": "PubChem BioAssay (Tox21)", "note": "Records with an inconclusive call do not appear. A call without a number means that no potency is given here. Active and inactive are the calls of the source. Calls come from the whole dose curve; as a rule, active = well fitted cell-killing curve with a large enough effect in the repeat runs; inconclusive = weak or mixed curves, or effect the other way; inactive = flat fitted curve, though single readings scatter.", "data": [{"assay": "cAMP Responsive Elements (CRE) small molecule antagonists, cell-based qHTS assay: qHTS cell viability counter screen (AID 2060913); note: nearly all actives have a fitted effect of over 40% in size; note: potency is the fitted concentration of half-maximal effect", "conditions": "CRE-bla HEK293T viability, CellTiter-Glo luminescence, 5 h; series mostly up to 92.4 µM", "outline": "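Cytotoxicity read in the same wells as the CRE-bla HEK293T antagonist assay: after 3 h compound with 0.25 uM NKH477 final and 2 h beta-lactamase substrate, CellTiter-Glo luminescence measured.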", "values": [{"compound": "CCOC(=O)CC(SP(=O)(OC)OC)C(=O)OCC", "note": "(stereo not given)", "Potency": "inactive"}, {"compound": "CCCCN(CCCC)C(=S)[S-].CCCCN(CCCC)C(=S)[S-].[Ni+2]", "Potency": "inactive"}, {"compound": "O=C(NC(=O)c1c(F)cccc1F)Nc1ccc(OC(F)(F)C(F)OC(F)(F)F)c(Cl)c1", "note": "(stereo not given)", "Potency": "inactive"}, {"compound": "CCOC(=O)c1ncn2c1CN(C)C(=O)c1c(I)cccc1-2", "Potency": "inactive"}, {"compound": "C[C@H]1CCC[C@H](O)CCCCCc2cc(O)cc(O)c2C(=O)O1", "Potency": "inactive"}, {"compound": "C#C[C@]1(O)C=C[C@H]2[C@@H]3CCC4=CC(=O)CC[C@@H]4[C@H]3CC[C@@]21CC", "Potency": "inactive"}, {"compound": "O=C(O)C(Cl)Br", "note": "(stereo not given)", "Potency": "inactive"}, {"compound": "O=P(O)(O)CN(CP(=O)(O)O)CP(=O)(O)O", "Potency": "inactive"}, {"compound": "CC(=O)[O-].CC(=O)[O-].[Co+2]", "Potency": "inactive"}, {"compound": "CC(C)C#N", "Potency": "inactive"}, {"compound": "CC(C)[C@@H](Nc1ccc(C(F)(F)F)cc1Cl)C(=O)OC(C#N)c1cccc(Oc2ccccc2)c1", "note": "(stereo not given in full)", "Potency": "inactive"}, {"compound": "O=C1C2(Cl)C3(Cl)C4(Cl)C(Cl)(Cl)C5(Cl)C3(Cl)C1(Cl)C5(Cl)C24Cl", "note": "(stereo not given)", "Potency": "60.1 µM (active)"}, {"compound": "c1ccc2nc(N3CCNCC3)ccc2c1", "Potency": "inactive"}, {"compound": "CCOP(=S)(OCC)O/N=C(\\C#N)c1ccccc1", "Potency": "inactive"}, {"compound": "COC(C)(C)CCCC(C)C/C=C/C(C)=C/C(=O)OC(C)C", "note": "(stereo not given)", "Potency": "inactive"}, {"compound": "CCSC(C)CC1CC(=O)C(/C(CC)=N/OC/C=C/Cl)=C(O)C1", "note": "(stereo not given)", "Potency": "inactive"}, {"compound": "CCC[CH2][Sn]([CH2]CCC)([CH2]CCC)[CH2]CCC", "Potency": "inactive"}, {"compound": "CC(C)(C)OOC(C)(C)CCC(C)(C)OOC(C)(C)C", "Potency": "inactive"}, {"compound": "CC(C)Br", "Potency": "inactive"}, {"compound": "O=C(OC1CCCCC1)c1ccccc1C(=O)OC1CCCCC1", "Potency": "inactive"}, {"compound": "O=S(=O)(C(Cl)(Cl)Cl)C(Cl)(Cl)Cl", "Potency": "inactive"}, {"compound": "CC(Cl)CCl", "note": "(stereo not given)", "Potency": "inactive"}, {"compound": "C[Si](Cn1cncn1)(c1ccc(F)cc1)c1ccc(F)cc1", "Potency": "inactive"}, {"compound": "ClC(Cl)(Cl)c1ccccc1", "Potency": "inactive"}, {"compound": "CCC(C)(C)O", "Potency": "inactive"}, {"compound": "CNC(=O)Oc1cc(C)c(N(C)C)c(C)c1", "Potency": "inactive"}, {"compound": "C1CCC2CCCCC2C1", "note": "(stereo not given)", "Potency": "inactive"}, {"compound": "C#CCOC(=O)/C=C(C)/C=C/CC(C)CCCC(C)C", "note": "(stereo not given)", "Potency": "inactive"}, {"compound": "OC(c1ccc(F)cc1)(c1cncnc1)c1ccccc1Cl", "note": "(stereo not given)", "Potency": "inactive"}, {"compound": "CC(Cl)C(C)Cl", "note": "(stereo not given)", "Potency": "inactive"}, {"compound": "OC(c1ccc(Cl)cc1)(c1cncnc1)c1ccccc1Cl", "note": "(stereo not given)", "Potency": "inactive"}, {"compound": "CCCCC(CC)COC(=O)Cl", "note": "(stereo not given)", "Potency": "inactive"}, {"compound": "N#CCCO", "Potency": "inactive"}, {"compound": "CC(Cc1ccccc1)NCc1ccccc1Cl", "note": "(stereo not given)", "Potency": "inactive"}, {"compound": "CCCSP(=S)(OCC)Oc1ccc(SC)cc1", "note": "(stereo not given)", "Potency": "inactive"}, {"compound": "COC(=O)Cc1ccccc1", "Potency": "inactive"}, {"compound": "CCC(C)(C)C(=O)OC1=C(c2ccc(Cl)cc2Cl)C(=O)OC12CCCCC2", "Potency": "inactive"}, {"compound": "O=c1[nH]c(=O)n(Cl)c(=O)n1Cl", "Potency": "inactive"}, {"compound": "[Cl][Sn]([Cl])([Cl])[Cl]", "Potency": "inactive"}, {"compound": "O=[N+]([O-])C(Br)(CO)CO", "Potency": "inactive"}]}]}
